Measurements from PubChem BioAssay AID489008 (National Center for Advancing Translational Sciences (NCATS), 2010).
Results filed as inconclusive are left out. Activity calls are given as the source filed them. Calls come from the whole dose curve; as a rule, active = well fitted inhibition curve with a large enough effect; inconclusive = small, poorly fitted or top-dose-only effect; inactive = flat fitted curve, though single readings scatter.

The molecules below were run against Ferritin light chain (Equus caballus) (UniProt P02791) (assay: Confirmation Assay for Identification of Novel General Anesthetics). Conditions: apoferritin 1-aminoanthracene fluorescence displacement.
Sequence of Ferritin light chain (Equus caballus) (P02791 2-175 limits assumed): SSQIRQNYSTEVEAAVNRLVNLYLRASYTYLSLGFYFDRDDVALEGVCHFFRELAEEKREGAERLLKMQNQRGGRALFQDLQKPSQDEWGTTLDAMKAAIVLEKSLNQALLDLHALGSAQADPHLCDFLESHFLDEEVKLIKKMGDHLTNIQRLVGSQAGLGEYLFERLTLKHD
Text: Anesthetic development has remained a largely empirical process. There are growing concerns about the cognitive effects of known general anesthetics and acceleration of the onset of neurodegenerative disease. The compounds' toxicity and multiple specific binding targets in the mammalian brain [4] has made them less attractive as drug leads. In this assay, a GABAergic mimetic model system, apoferritin and a profluorescent 1-aminoanthracene ligand (1-AMA), was used to construct a competitive binding assay for identification of novel general anesthetics. The assay was validated for 1-AMA using other known anesthetics, such as isoflurane (CID:3763) and propofol (CID: 4943), [6]. This particular BioAssay is a confirmation of followup compounds from primary screen AID:485281.
[1] S.L. Bianchi, T. Tran, C. Liu, S. Lin, Y. Li, J.M. Keller, R.G. Eckenhoff, and M.F. Eckenhoff, Brain and behavior changes in 12-month-old Tg2576 and nontransgenic mice exposed to anesthetics. Neurobiol Aging 29 (2008) 1002-10.
[2] Z. Xie, Y. Dong, U. Maeda, R.D. Moir, W. Xia, D.J. Culley, G. Crosby, and R.E. Tanzi, The inhalation anesthetic isoflurane induces a vicious cycle of apoptosis and amyloid beta-protein accumulation. J Neurosci 27 (2007) 1247-54.
[3] P. Honegger, and J.M. Matthieu, Selective toxicity of the general anesthetic propofol for GABAergic neurons in rat brain cell cultures. J Neurosci Res 45 (1996) 631-6.
[4] M.F. Eckenhoff, K. Chan, and R.G. Eckenhoff, Multiple specific binding targets for inhaled anesthetics in the mammalian brain. J Pharmacol Exp Ther 300 (2002) 172-9.
[5] C.A. Butts, J. Xi, G. Brannigan, A.A. Saad, S.P. Venkatachalan, R.A. Pearce, M.L. Klein, R.G. Eckenhoff, and I.J. Dmochowski, Identification of a fluorescent general anesthetic, 1-aminoanthracene. Proc Natl Acad Sci U S A 106 (2009) 6501-6.
[6] W.A. Lea, J. Xi, A. Jadhav, L. Lu, C.P. Austin, A. Simeonov, and R.G. Eckenhoff, A high-throughput approach for identification of novel general anesthetics. PLoS One 4 (2009) e7150.
Source: NIH Chemical Genomics Center [NCGC]
Assay Submitter: Roderic Eckenhoff, University of Pennsylvania
Screening Center PI: Christopher P. Austin, NIH
Probe Development: NIH Chemical Genomics Center [NCGC]
Three uL of reagents (free 1-AMA (50% saturated solution of 1-aminoanthracene
in PBS) in columns 3, 4 as negative control and 1-AMA/apoferritin mixture (10 uM horse-spleen apoferritin in 50% saturated 1-aminoanthracene in PBS) in columns 1, 2, 5-48) was dispensed into 1536-well Greiner black assay plates. Compounds (23 nL) were transferred via Kalypsys pintool equipped with 1,536-pin array (10 nL slotted pins, V&P Scientific, San Diego, CA). Titration of the positive control, propofol, were delivered via pin transfer from separate control plates to the 2nd column of each assay plate. The starting concentration of the control, dissolved in DMSO, was at 160 mM, followed by two-fold dilution points in duplicate, for a total of 16 concentrations. The plates were incubated for 10 min at room temperature, and then read on an EnVision HTS multilabel reader (Perkin-Elmer, Waltham, MA) (end point read, 3 min/plate) using Fura2 BFP excitation filter (380 nm, bandwidth 10 nm) and fluorescein emission filter (535 nm, bandwidth 25 nm) set. A LANCE/DELFIA dichroic mirror with a cutoff wavelength at 400 nm was used to maximize signal accuracy and strength. Vehicle-only plates, with DMSO being pin-transferred to the entire column 5-48 compound area, were inserted uniformly at the beginning and the end of each library in order to monitor for and record any shifts in the background. Activity was computed as the normalized fluorescence response relative to free 1-AMA and 1-AMA/apoferritin complex values. Concentration-effect relationships were derived by using curve fitting algorithms developed in-house (http://ncgc.nih.gov/pub/openhts/). […]
Note: nearly all actives have a fitted effect of over 40% in size.
Potency is the fitted concentration of half-maximal effect.

Potency, active:
Nc1nc(SCc2ccc(Cl)cc2)ns1 12.6 µM
N#Cc1ccc(NC(=O)COC(=O)CNC(=O)C2CCCCC2)cc1 15.8 µM
CC(C)(C)CC(=O)Nc1ccc(Nc2ccccc2)cc1 17.8 µM
CC1CCCCC1NC(=O)COC(=O)COc1ccccc1Cl (stereo not given) 17.8 µM
Cc1ccc(-c2ccc(=O)n(CC(=O)NCCC(C)C)n2)cc1 5.01 µM
CCN(CC)C(=S)SCC(=O)c1ccc(F)cc1 15.8 µM
CCC(CC)C(=O)Nc1ccc(Cl)c(Cl)c1 14.1 µM
CC1Cc2ccccc2N1C(=O)CSC1=NCCS1 (stereo not given) 10 µM
Fc1ccccc1CNc1ccc(Cl)cc1 11.2 µM
Cc1ccc(C(=S)N2CCCCCC2)cc1 28.2 µM
Oc1ccc(Cc2ncc(C(F)(F)F)cc2Cl)cc1 15.8 µM
O=C(CCN1CCN(CCO)CC1)Nc1ccc(C2CCCC2)cc1 31.6 µM
COc1ccccc1CC(=O)NC12CC3CC(CC(C3)C1)C2 12.6 µM
Cc1ccc(O)c(NC(=O)CCC2CCCCC2)c1 7.94 µM
O=C(Nc1ccc(Br)cc1)N1CCCCCCC1 6.31 µM
Nc1ccc(CSc2ccc(Cl)cc2)cc1 15.8 µM
Cc1ccc(OCc2cc(C(=O)NC3CCc4ccccc43)no2)cn1 (stereo not given) 17.8 µM
Cc1ccc(C(=O)N2CCCc3ccccc32)c(F)c1F 22.4 µM
Cc1ccc(NCc2ccccc2O)cc1 14.1 µM
O=C(Nc1cccc(Cl)c1)OCc1cnc(Cl)s1 31.6 µM
O=C1c2ccsc2SCCN1Cc1ccccc1Cl 14.1 µM
CCN(CC)CC(=O)Nc1c(C)cc(C(C)(C)C)cc1C 12.6 µM
CC1CCCC(C)N1C(=O)CSc1nnnn1Cc1ccccc1 (stereo not given) 8.91 µM
O=C(CSc1ccccn1)N1CCc2ccccc21 8.91 µM
O=c1c2c3c(sc2ncn1-n1cccc1)CCCCC3 10 µM
O=C(Cn1nc(-c2ccc(Cl)cc2)ccc1=O)NCC1CCCO1 (stereo not given) 14.1 µM
Cc1cc(C)n(-c2ccc(C(=O)NCc3ccc4c(c3)OCO4)cc2)n1 15.8 µM
O=C1c2ccsc2SCCN1Cc1cccc(Cl)c1 15.8 µM
O=C(Nc1cccc(Cl)c1)N1CCc2ccccc2C1 11.2 µM
O=C1CC2(CCCC2)CC(=O)N1c1ccccc1 15.8 µM
Cc1csc(SCC(=O)NC23CC4CC(CC(C4)C2)C3)n1 15.8 µM
O=C1CC(c2ccc(O)cc2)Oc2ccccc21 (stereo not given) 15.8 µM
O=C(COc1ccccc1Cl)N1CCCCCCC1 15.8 µM
COc1ccc(CNC(=O)COC(=O)CCC2CCCCC2)cc1 15.8 µM
Oc1ccc(NCc2ccc(OCc3ccccc3Cl)cc2)cc1 17.8 µM
O=C(NC1C2CC3CC(C2)CC1C3)c1ccc(Br)o1 (stereo not given) 11.2 µM
COc1ccc(CNc2ccc(C)c(C)c2)cc1 15.8 µM
CC(NC(=O)COC(=O)Cc1ccsc1)C1CC2CCC1C2 (stereo not given) 31.6 µM
Cc1ccc(NC2CCCN(C(=O)c3cccs3)C2)cc1C (stereo not given) 15.8 µM
O=C(CC12CC3CC(CC(C3)C1)C2)Nc1nncs1 10 µM
